Assay results published in the supplement of paper PMC6555819.

Columns and labels:
Assay in all cases: PBM binding z-score (relative to random genomic background probes); higher = stronger binding; sequences stand for … in GC…GCGATTGACAGCGTAGAATGAAGG
[1] = tested on: PPARg:RXRa DBDmut IVT, anti-RXR (DBD mutation: RXRa K156A/R161A, NR concentration 270 nM, RXRa partner concentration 90 nM)
Summary of the method: (§1)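 Each nuclear receptor dimer, without ligand, was incubated for 1 h on custom Agilent 4×180K protein-binding microarrays. Binding was detected with antibodies against each partner (one per run), and scanned fluorescence was regression-normalized. The binding z-scores are referenced to random human genomic background probes.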

[2] = tested on: PPARg:RXRa IVT, anti-PPARg (NR concentration 270 nM, RXRa partner concentration 90 nM)
Summary of the method: as §1

[3] = tested on: PPARg DBDmut:RXRa IVT, anti-PPARg (DBD mutation: PPARg1 K132A/R137A, NR concentration 270 nM, RXRa partner concentration 90 nM)
Summary of the method: as §1

[4] = tested on: PPARg DBDmut IVT, anti-PPARg (DBD mutation: PPARg1 K132A/R137A, NR concentration 270 nM)
Summary of the method: as §1

[5] = tested on: PPARg homodimer (NR concentration 180 nM)
Summary of the method: as §1

[6] = tested on: PXR:RXRa (NR concentration 270 nM, RXRa partner concentration 90 nM)
Summary of the method: as §1

[7] = tested on: PXR homodimer (NR concentration 270 nM)
Summary of the method: as §1

[8] = tested on: RARa:RXR (NR concentration 270 nM, RXRa partner concentration 90 nM)
Summary of the method: as §1

[9] = tested on: RARa homodimer (NR concentration 270 nM)
Summary of the method: as §1

[10] = tested on: RARb:RXRa (NR concentration 270 nM, RXRa partner concentration 90 nM)
Summary of the method: as §1

[11] = tested on: RARb homodimer (NR concentration 270 nM)
Summary of the method: as §1

[12] = tested on: RARg:RXRa (NR concentration 270 nM, RXRa partner concentration 90 nM)
Summary of the method: as §1

[13] = tested on: RARg homodimer (NR concentration 270 nM)
Summary of the method: as §1

[14] = tested on: RXRa DBDmut IVT, anti-RXR (DBD mutation: RXRa K156A/R161A, NR concentration 90 nM)
Summary of the method: as §1

[15] = tested on: RXRa homodimer (NR concentration 180 nM)
Summary of the method: as §1

[16] = tested on: THRa:RXRa (NR concentration 90 nM, RXRa partner concentration 90 nM)
Summary of the method: as §1

[17] = tested on: THRa homodimer (NR concentration 90 nM)
Summary of the method: as §1

[18] = tested on: VDR homodimer (NR concentration 270 nM)
Summary of the method: as §1

| Sequence | PBM binding z-score [1] | PBM binding z-score [2] | PBM binding z-score [3] | PBM binding z-score [4] | PBM binding z-score [5] | PBM binding z-score [6] | PBM binding z-score [7] | PBM binding z-score [8] | PBM binding z-score [9] | PBM binding z-score [10] | PBM binding z-score [11] | PBM binding z-score [12] | PBM binding z-score [13] | PBM binding z-score [14] | PBM binding z-score [15] | PBM binding z-score [16] | PBM binding z-score [17] | PBM binding z-score [18] |
| --- | --- | --- | --- | --- | --- | --- | --- | --- | --- | --- | --- | --- | --- | --- | --- | --- | --- | --- |
| TCGAGTAGGTTAGGAGCATTCAGAATGGCGTCGA | 1.4 | 0.397 | -0.907 | -1.2 | -0.371 | -0.392 | -0.58 | -0.181 | -0.978 | 0.0424 | -0.383 | -0.196 | -0.317 | -0.149 | 0.0721 | -0.459 | -0.881 | -0.161 |
| GGGACTGGGGCATCAGCAGGTTACCATAACTTAA | 4.49 | 5.48 | 0.985 | 1.98 | 1.51 | 1.12 | 0.678 | 1.2 | 0.663 | 1.33 | 1.91 | 1.51 | 1.03 | -0.52 | 0.556 | 1.66 | 1.46 | 0.605 |
| ATACCAAGGTGATCATGAGGTCGTTGATACTAAC | 0.474 | 1.5 | 0.599 | 0.991 | 0.68 | 3.42 | 1.96 | 2.22 | 0.136 | 1.49 | 1.85 | 2.23 | 1.18 | 1.08 | 1.75 | 3.55 | 2.94 | 3.15 |
| CAAACTAGGTCACGAAAGGACAAAGTCGAATGAC | 8.65 | 9.28 | 5.83 | 2.82 | 2.7 | 4.22 | 0.691 | 3.22 | 1.93 | 4.54 | 4.13 | 5.37 | 6.43 | 1.59 | 4.1 | 4.56 | 1.59 | 1.06 |
| CCAGACAGGTTAAAGGTAACTCAGTCTGGTACGC | 0.728 | 1.86 | -0.35 | -0.757 | 1.24 | 2.15 | -0.196 | 3.52 | 0.287 | 1.69 | 1.09 | 2.24 | 1.28 | 0.388 | 3.23 | 1.37 | -0.0486 | 0.276 |
| TCTGCTAGGTCAGTTGGTGAGCTAACGAGCTGCC | 2.62 | 2.7 | 0.403 | 1.14 | -0.166 | -0.0879 | -1.19 | 0.102 | -1.25 | 3.16 | 1.93 | 2.27 | 3.76 | 0.367 | 0.541 | 1.04 | -0.41 | -0.739 |
| AGATGTAGGTTAAGGGTCATTCAGGTTGGTTCGC | 7.33 | 7.46 | 1.97 | 1.04 | 3.44 | 5.52 | 3.11 | 6.2 | 2.4 | 3.66 | 4.06 | 4.87 | 3.79 | 2.18 | 6.66 | 3.64 | 2.06 | 4.78 |
| AACACAGGGTCACTAGGCCAGAGTAGGTACGAAT | 3.35 | 5.16 | 3.43 | 0.694 | 5.13 | 3.16 | 0.347 | 4.14 | 0.685 | 4.19 | 3.3 | 5.06 | 4.83 | 2.79 | 5.24 | 3.3 | 1.02 | 2.44 |
| ATCGAAAGGTCGTGAGCTGAGTATACAGAAAGGC | -0.173 | 1.49 | 0.42 | 0.76 | 1.16 | 2.75 | 0.0585 | 3.56 | -0.0844 | 3.76 | 2.17 | 4.41 | 3.74 | 0.921 | 5.11 | 2.31 | -0.456 | 0.299 |
| CCAGAGAGGTGAGAAGGTAACTCAGCCTCGATTA | 2.21 | 1.69 | -0.147 | -0.518 | 0.918 | 0.339 | 0.0728 | 1.04 | -0.0942 | 1.57 | 1.31 | 1.52 | 1.22 | 0.0821 | 1.05 | 1.19 | 0.396 | 0.477 |
| TTACCAAGGTGAAACGTCGTTGATGCACGCCTTG | 3.12 | 2.95 | 0.206 | 0.358 | 0.178 | -0.0159 | -0.972 | 0.592 | -0.282 | 1.62 | 0.238 | 0.69 | 0.555 | 0.0137 | 1.01 | 1.59 | 0.421 | -0.415 |
| CCGACTGGGGCAGAAAGGTTACCAGACCATCCGG | 1.28 | 2.02 | -0.764 | -1.01 | 0.446 | 0.737 | -0.356 | 1.47 | -0.579 | 1.89 | 2.18 | 1.75 | 1.28 | -0.651 | 1.71 | 0.99 | -0.742 | -0.568 |
| AGAACGAGGGCACGCTGAGTGGATAGCAGAGTAG | 4.13 | 3.9 | 0.715 | 0.00545 | 0.149 | 0.143 | -0.338 | 0.776 | -0.364 | 2.42 | 0.942 | 1.87 | 2.16 | 1.48 | 1.47 | 1.66 | -0.0727 | 0.664 |
| CGTCCAAGGTCATAGGAGGTCAGTAAAGACAGAT | 3.22 | 4.57 | 1 | 1.13 | 5.13 | 6.88 | 4.18 | 6.22 | 2.02 | 5.38 | 5.26 | 6.85 | 7.38 | 4.16 | 6.73 | 5.25 | 3.1 | 4.5 |
| ATACCAAGGTGATCGTGAGGTGGTTGATACTAAC | 0.119 | 0.996 | 0.272 | 0.15 | 0.0507 | 0.417 | 0.167 | 0.474 | 0.144 | 0.774 | 0.533 | 0.588 | 0.258 | -0.212 | 0.48 | 1.61 | 0.979 | 0.166 |
| CCGACTGGGGCAAAGGTAACCATACTCAGTACGA | 4.95 | 5.05 | -0.085 | -0.917 | 0.706 | 0.067 | -0.401 | 1.14 | -0.0329 | 0.906 | 0.873 | 1.28 | 0.824 | -0.208 | 1.19 | 0.563 | -0.249 | -0.353 |
